Entries with a potency or affinity are not part of this list. The source made the active and inactive calls.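 Rule for the calls: active = compounds lowering cell ATP signal whose fitted half-maximal concentration is at most twice the top tested dose; inconclusive = flat curve with 30 to 70% signal loss, or poor fit; inactive = the rest.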
assay: HEK293T cell cytotoxicity, dose response, cytotoxicity control, CellTiter-Glo luminescence, dry powder, set 6 (AID 651949); settings: HEK293T viability, CellTiter-Glo ATP luminescence, 48 h; series mostly up to 26 µM

Question: Which outcome does the source give for `Fc1ccccc1CSc1nnc(-c2ccccc2)o1` here?
Answer: The outcome was “inactive”.

Question: Which outcome does the source give for `FC(F)(F)Oc1cccc(-c2nnc(SCc3ccccc3)o2)c1` here?
Answer: The outcome was “inactive”.

Question: For `Fc1ccc(CSc2nnc(-c3ccc(Cl)cc3)o2)cc1`, which outcome is on record?
Answer: The outcome was “inactive”.

Question: For `Clc1cccc(CSc2nnc(-c3ccccc3)o2)c1`, which outcome is on record?
Answer: The outcome was “inactive”.

Question: Which outcome does the source give for `O=C(Cc1ccccc1)C(C(=O)c1nnc(-c2ccccc2)o1)c1ccccc1` (configuration not stated) here?
Answer: Its outcome is “inactive”.

Question: Which outcome does the source give for `Cc1ccc(-c2nnc(SCc3ccccc3)o2)cc1` here?
Answer: Its outcome is “inactive”.

Question: Which outcome does the source give for `c1ccc(Sc2nnc(-c3ccccc3)o2)cc1` here?
Answer: Its outcome is “inactive”.

Question: For `c1ccc(CSc2nnc(C3CCCCC3)o2)cc1`, which outcome is on record?
Answer: Its outcome is “inactive”.

Question: With `COc1ccccc1-c1nnc(SCc2ccccc2)o1` as the molecule, how does the outcome read?
Answer: The outcome was “inactive”.

Question: Which outcome does the source give for `Cc1cccc(CSc2nnc(-c3ccc(Cl)cc3)o2)n1` here?
Answer: The outcome was “inactive”.

Question: With `Clc1ccc(-c2nnc(SCc3cn(-c4ccccc4)nn3)o2)cc1` as the molecule, how does the outcome read?
Answer: The outcome was “inactive”.

Question: For `c1ccc(CNc2nnc(-c3ccccc3)o2)cc1`, which outcome is on record?
Answer: The outcome was “inactive”.

Question: With `COc1cccc(-c2nnc(SCc3ccccc3)o2)c1` as the molecule, how does the outcome read?
Answer: Its outcome is “inactive”.

Question: Which outcome does the source give for `Fc1ccc(-c2nnc(SCc3cn(-c4ccccc4)nn3)o2)cc1` here?
Answer: The outcome was “inactive”.

Question: For `FC(F)(F)Oc1ccccc1-c1nnc(SCc2ccccc2)o1`, which outcome is on record?
Answer: Its outcome is “inactive”.

Question: For `Fc1ccc(CSc2nnc(-c3ccccc3)o2)cc1`, which outcome is on record?
Answer: The outcome was “inactive”.

Question: For `Fc1ccccc1-c1nnc(SCc2ccccc2)o1`, which outcome is on record?
Answer: The outcome was “inactive”.
